PubChem BioAssay (Tox21)
Records with an inconclusive call do not appear. Activity calls are given as the source filed them. Unless noted, calls come from the whole dose curve.

Key:
[1] = qHTS assay to identify small molecule antagonists of the sonic hedgehog signaling (Shh) pathway (AID 1259369); note: nearly all actives have a fitted effect of over 45% in size
Method in brief: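 NIH/3T3-derived Gli1-Luc reporter cells plated 4 h, dosed with compound, then stimulated with conditioned medium for 24 h at 37 C. Firefly luciferase luminescence read after 30 min with detection reagent at room temperature.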

[2] = target: Estrogen receptor beta (Homo sapiens) (UniProt Q92731); test: qHTS assay to identify small molecule agonists of the estrogen receptor beta (ER-beta) signaling pathway (AID 1259377; active = well fitted activation curve with a large enough effect in the signal ratio in the repeat runs, not every such curve was filed as active; the % refers to the signal ratio)
Method in brief: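 A UAS-controlled beta-lactamase reporter in ER-beta-UAS-bla HEK293T cells reports receptor activation. Compounds act for 16 hr at 37C in 2% charcoal-stripped serum, and a FRET substrate is read by fluorescence after 2 hours.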

[3] = qHTS assay to identify small molecule agonists of the androgen receptor (AR) signaling pathway in the presence of an antagonist - cell viability counter screen (AID 1259379; active = well fitted curve in the direction sought with a large enough effect in the repeat runs; an effect the other way counts as inactive or inconclusive;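 note: MDA-kb2 human breast cancer cells carrying an MMTV luciferase reporter; series mostly up to about 92 µM; nearly all actives have a fitted effect of over 25% in size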)
Method in brief: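 MDA-kb2 cells (MMTV-luciferase, AR/GR), 3,000/well, 5 h attachment, then 3.0 µM nilutamide (final) and compounds at 15 concentrations. Viability by CellTiter-Fluor fluorescence after 16 h at 37 °C, 0% CO2, in the reporter wells.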

[4] = qHTS assay to identify small molecule agonists of the estrogen receptor beta (ER-beta) signaling pathway - cell viability counter screen (AID 1259380; active = well fitted curve in the direction sought with a large enough effect in the repeat runs; an effect the other way counts as inactive or inconclusive; note: nearly all actives have a fitted effect of over 30% in size)
Method in brief: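 ER-beta-UAS-bla HEK293T cells in medium with 2% charcoal-stripped FBS, pre-incubated 6 hr, then treated 16 hr at 37C. Cytotoxicity read in the same wells by CellTiter-Glo luminescence after 30 min at room temperature.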

[5] = target: Androgen receptor (Homo sapiens) (UniProt P10275); test: qHTS assay to identify small molecule agonists of the androgen receptor (AR) signaling pathway in the presence of an antagonist (AID 1259381); note: nearly all actives have a fitted effect of over 15% in size
Method in brief: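 MDA-kb2 cells carrying MMTV-luciferase (AR/GR responsive), 3,000 cells/well, co-treated with 3.0 uM nilutamide final. Compounds at 15 concentrations, 16 hr at 37C without CO2. Luciferase luminescence read after 30 min with ONE-Glo.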

[6] = qHTS assay to identify small molecule antagonists of the estrogen receptor beta (ER-beta) signaling pathway - cell viability counter screen (AID 1259382; active = well fitted curve in the direction sought with a large enough effect in the repeat runs; an effect the other way counts as inactive or inconclusive;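 note: HEK293T cells carrying ER-beta-UAS-bla reporter stimulated with estradiol; series mostly up to about 92 µM; nearly all actives have a fitted effect of over 55% in size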)
Method in brief: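 ER-beta-UAS-bla HEK293T cells in 2% charcoal-stripped FBS medium, treated with compound plus 1 nM 17-beta-estradiol for 16 h at 37C. Viability read by CellTiter-Glo luminescence after 30 min at room temperature in the same wells.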

[7] = qHTS assay to identify small molecule agonists or antagonists of the thyroid stimulating hormone receptor (TSHR) signaling pathway - wild type cell line counter screen (AID 1259384)
Method in brief: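 Counter screen in untransfected Hek293: compounds (15-point titration, triplicate) plus phosphodiesterase inhibitor Ro20-1724 added after 18 h plating; 30 min RT. Intracellular cAMP via competitive d2/cryptate immunoassay, 1 h incubation.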

[8] = target: Thyrotropin receptor (Homo sapiens) (UniProt P16473); test: qHTS assay to identify small molecule antagonists of the thyroid stimulating hormone receptor (TSHR) signaling pathway (AID 1259385); note: nearly all actives have a fitted effect of over 20% in size
Method in brief: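 Antagonist mode: compound-treated TSHR-expressing HEK293 cells were stimulated with 1.5 ng/mL TSH (final) in presence of Ro20-1724 for 30 min at RT. HTRF cAMP detection after 1 h; each compound tested at 15 concentrations, triplicate.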

[9] = qHTS assay to identify small molecule agonists of the estrogen receptor alpha (ER-alpha) signaling pathway in the presence of an antagonist - cell viability counter screen (AID 1259386; active = well fitted curve in the direction sought with a large enough effect in the repeat runs; an effect the other way counts as inactive or inconclusive;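 note: series mostly up to about 92 µM; cells exposed to compounds for 22 h at 37 °C before the viability read; nearly all actives have a fitted effect of over 30% in size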)
Method in brief: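 Cell viability in VM7Luc4E2 cells (endogenous full-length ER-alpha) measured by CellTiter-Fluor fluorescence in the same wells as the luciferase screen. Cells pre-cultured 5 days in charcoal-stripped serum, then treated 22 h with compounds at 15 concentrations plus 10.0nM ICI-182,780.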

[10] = target: Progesterone receptor (Homo sapiens) (UniProt P06401); test: qHTS assay to identify small molecule agonists of the progesterone receptor (PR) signaling pathway (AID 1346784); note: nearly all actives have a fitted effect of over 30% in size
Method in brief: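 Agonist mode, quantitative HTS format in a HEK 293T line expressing a UAS-controlled beta-lactamase reporter; 16 hr compound exposure at 37C in 2% charcoal-stripped FBS, then LiveBLAzer B/G FRET fluorescence.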

[11] = qHTS assay to identify small molecule antagonists of the progesterone receptor (PR) signaling pathway - cell viability counter screen (AID 1346798; active = well fitted curve in the direction sought with a large enough effect in the repeat runs; an effect the other way counts as inactive or inconclusive; note: series mostly up to about 92 µM; nearly all actives have a fitted effect of over 50% in size)
Method in brief: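 Same-well multiplex: after 16 hr at 37C with compound and R5020 stimulation, HEK293T cells carrying a UAS-bla reporter received LiveBLAzer substrate (2 hr RT), then CellTiter-Glo (30 min RT) for luminescent viability.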

[12] = qHTS assay to identify small molecule agonists of the TGF-beta/Smad signaling pathway - cell viability counter screen (AID 1346829; active = well fitted curve in the direction sought with a large enough effect in the repeat runs; an effect the other way counts as inactive or inconclusive; note: top concentration of the series differs between compounds; nearly all actives have a fitted effect of over 45% in size)
Method in brief: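 Same-well cytotoxicity: CellTiter-Glo added after the 2 hr room-temperature beta-lactamase substrate step, luminescence measured 30 min later; cells had 5 hr of compound at 37 C.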

[13] = target: Estrogen receptor (Homo sapiens) (UniProt P03372); test: qHTS assay to identify small molecule agonists of the estrogen receptor alpha (ER-alpha) signaling pathway in the presence of an antagonist (AID 1259383); note: top concentration of the series differs between compounds; nearly all actives have a fitted effect of over 15% in size
Method in brief: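 VM7Luc4E2 cells express endogenous full-length ER-alpha with an ERE-luciferase reporter and were hormone-deprived for 5 days. Compounds at 15 concentrations were added with 10.0nM ICI-182,780 for 22hr at 37C. Luminescence was read with ONE-Glo.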

[14] = qHTS assay to identify small molecule agonists of the progesterone receptor (PR) signaling pathway - cell viability counter screen (AID 1346799); note: nearly all actives have a fitted effect of over 45% in size
Method in brief: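 Counter screen for cytotoxicity: compound-treated PR-UAS-bla HEK293T cells (16 hr, 37C, 5% CO2) were assayed with CellTiter-Glo, luminescence measured after 30 min at room temperature.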

[15] = qHTS assay to identify small molecule antagonists of the TGF-beta/Smad signaling pathway - cell viability counter screen (AID 1346824; active = well fitted curve in the direction sought with a large enough effect in the repeat runs; an effect the other way counts as inactive or inconclusive; note: nearly all actives have a fitted effect of over 50% in size)
Method in brief: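 Cytotoxicity counter-screen run in the same wells as the beta-lactamase Smad reporter read: CellTiter-Glo luminescence after 30 min at room temperature. HEK 293T SBE-bla cells had 5 hr compound exposure at 37 C with TGF-beta1 (0.25 ng/mL stock).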

[16] = qHTS assay to identify small molecule agonists of the TGF-beta/Smad signaling pathway (AID 1346859; active = well fitted activation curve with a large enough effect in the signal ratio in the repeat runs, not every such curve was filed as active; the % refers to the signal ratio; note: series mostly up to about 77 µM)
Method in brief: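 Smad-responsive beta-lactamase reporter cells (HEK 293T) received compounds from DMSO stocks after overnight attachment, were incubated 5 hr, then treated 2 hr with FRET substrate before dual-emission fluorescence measurement (405 nm excitation).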

[17] = target: Progesterone receptor (Homo sapiens) (UniProt P06401); test: qHTS assay to identify small molecule antagonists of the progesterone receptor (PR) signaling pathway (AID 1346795; active = well fitted inhibition curve with a large enough effect in the signal ratio in the repeat runs, not every such curve was filed as active; the % refers to the signal ratio)
Method in brief: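 HEK293T PR-UAS-bla reporter cells in charcoal-stripped serum (2%) received compound after a 6 hr settling period, followed by R5020 agonist at 1 nM final; 16 hr incubation preceded the FRET substrate step and fluorescence measurement.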

[18] = target: Thyrotropin-releasing hormone receptor (Homo sapiens) (UniProt P34981); test: qHTS assay to identify small molecule agonists of the thyrotropin-releasing hormone receptor (TRHR) signaling pathway (AID 1346891); note: series mostly up to about 58 µM
Method in brief: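 Agonist-mode calcium mobilisation screen: TRHR-transfected HEK293 cells cultured overnight (18 h), dye-loaded for 2 h at 37 °C, exposed to compounds, and monitored by fluorescence for 3 min.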

[19] = target: Thyrotropin-releasing hormone receptor (Homo sapiens) (UniProt P34981); test: qHTS assay to identify small molecule antagonists of the thyrotropin-releasing hormone receptor (TRHR) signaling pathway (AID 1346877; active = well fitted inhibition curve with a large enough effect in the repeat runs, not every such curve was filed as active; note: series mostly up to about 51 µM)
Method in brief: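 TRHR-expressing HEK293 cells loaded with calcium dye for 2 h at 37 C; compounds pre-incubated 5 min at room temperature before TRH challenge at 1 nM final. Intracellular calcium fluorescence read kinetically for 3 min; 15 concentrations in triplicate.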

[20] = target: Estrogen receptor beta (Homo sapiens) (UniProt Q92731); test: qHTS assay to identify small molecule antagonists of the estrogen receptor beta (ER-beta) signaling pathway (AID 1259378; active = well fitted inhibition curve with a large enough effect in the signal ratio in the repeat runs, not every such curve was filed as active; the % refers to the signal ratio)
Method in brief: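 Antagonist mode: compounds added to beta-lactamase reporter HEK293T ER-beta-UAS cells stimulated with E2 (1nM final), 16 hr at 37C. LiveBLAzer B/G FRET substrate, 2 hours room temperature, fluorescence read-out.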

Measured: Potency

Chain of Estrogen receptor (Homo sapiens) (P03372 whole entry, looked up): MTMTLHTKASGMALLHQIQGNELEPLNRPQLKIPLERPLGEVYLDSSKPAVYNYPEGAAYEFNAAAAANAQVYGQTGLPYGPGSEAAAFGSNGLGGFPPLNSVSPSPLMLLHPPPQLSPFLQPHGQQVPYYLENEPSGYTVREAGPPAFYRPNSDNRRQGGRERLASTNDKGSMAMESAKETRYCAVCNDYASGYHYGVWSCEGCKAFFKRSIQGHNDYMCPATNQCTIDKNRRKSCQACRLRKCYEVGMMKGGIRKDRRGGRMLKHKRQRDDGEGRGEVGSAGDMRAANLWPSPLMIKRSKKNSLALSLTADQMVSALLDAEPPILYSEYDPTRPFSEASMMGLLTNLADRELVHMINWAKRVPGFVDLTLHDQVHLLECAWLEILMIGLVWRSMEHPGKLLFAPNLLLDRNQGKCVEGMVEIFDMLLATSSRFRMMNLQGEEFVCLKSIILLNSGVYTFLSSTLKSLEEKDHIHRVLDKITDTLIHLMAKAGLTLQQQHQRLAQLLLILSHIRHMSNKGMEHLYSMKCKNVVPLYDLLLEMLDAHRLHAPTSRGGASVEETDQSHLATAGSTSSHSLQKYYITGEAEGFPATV
Chain of Thyrotropin-releasing hormone receptor (Homo sapiens) (P34981 whole entry, looked up): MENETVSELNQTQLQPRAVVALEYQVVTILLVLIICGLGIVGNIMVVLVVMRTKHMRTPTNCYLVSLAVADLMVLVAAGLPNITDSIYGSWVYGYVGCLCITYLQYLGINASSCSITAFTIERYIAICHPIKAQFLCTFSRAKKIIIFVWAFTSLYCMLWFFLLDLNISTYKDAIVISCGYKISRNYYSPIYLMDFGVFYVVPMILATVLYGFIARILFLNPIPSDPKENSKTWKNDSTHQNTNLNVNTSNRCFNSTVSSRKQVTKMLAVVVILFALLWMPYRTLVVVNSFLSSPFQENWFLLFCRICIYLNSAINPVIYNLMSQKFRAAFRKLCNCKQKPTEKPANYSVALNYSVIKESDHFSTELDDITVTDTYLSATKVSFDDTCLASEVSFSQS
Chain of Androgen receptor (Homo sapiens) (P10275 whole entry, looked up): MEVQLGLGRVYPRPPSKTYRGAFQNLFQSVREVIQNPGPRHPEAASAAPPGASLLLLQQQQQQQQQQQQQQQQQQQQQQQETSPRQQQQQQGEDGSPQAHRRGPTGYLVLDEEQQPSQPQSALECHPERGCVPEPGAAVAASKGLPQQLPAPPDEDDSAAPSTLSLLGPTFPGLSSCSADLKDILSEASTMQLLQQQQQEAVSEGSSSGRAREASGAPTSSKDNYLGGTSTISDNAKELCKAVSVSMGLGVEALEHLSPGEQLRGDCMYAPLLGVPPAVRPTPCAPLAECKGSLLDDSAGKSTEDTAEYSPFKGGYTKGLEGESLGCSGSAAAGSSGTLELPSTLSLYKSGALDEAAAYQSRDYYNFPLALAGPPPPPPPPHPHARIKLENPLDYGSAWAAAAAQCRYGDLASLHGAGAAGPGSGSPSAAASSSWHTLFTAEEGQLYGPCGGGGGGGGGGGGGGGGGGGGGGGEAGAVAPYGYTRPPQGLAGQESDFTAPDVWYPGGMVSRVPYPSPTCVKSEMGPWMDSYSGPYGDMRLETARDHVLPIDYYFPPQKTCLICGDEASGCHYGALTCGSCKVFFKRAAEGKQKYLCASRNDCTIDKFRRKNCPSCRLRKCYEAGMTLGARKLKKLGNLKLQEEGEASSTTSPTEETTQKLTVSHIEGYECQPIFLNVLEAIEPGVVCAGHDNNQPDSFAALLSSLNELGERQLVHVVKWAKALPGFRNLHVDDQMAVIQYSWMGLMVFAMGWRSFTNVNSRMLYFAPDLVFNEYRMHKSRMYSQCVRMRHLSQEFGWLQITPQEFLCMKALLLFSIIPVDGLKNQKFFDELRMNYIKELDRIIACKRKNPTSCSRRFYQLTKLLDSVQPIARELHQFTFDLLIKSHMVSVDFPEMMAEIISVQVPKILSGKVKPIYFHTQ
Chain of Estrogen receptor beta (Homo sapiens) (Q92731 whole entry, looked up): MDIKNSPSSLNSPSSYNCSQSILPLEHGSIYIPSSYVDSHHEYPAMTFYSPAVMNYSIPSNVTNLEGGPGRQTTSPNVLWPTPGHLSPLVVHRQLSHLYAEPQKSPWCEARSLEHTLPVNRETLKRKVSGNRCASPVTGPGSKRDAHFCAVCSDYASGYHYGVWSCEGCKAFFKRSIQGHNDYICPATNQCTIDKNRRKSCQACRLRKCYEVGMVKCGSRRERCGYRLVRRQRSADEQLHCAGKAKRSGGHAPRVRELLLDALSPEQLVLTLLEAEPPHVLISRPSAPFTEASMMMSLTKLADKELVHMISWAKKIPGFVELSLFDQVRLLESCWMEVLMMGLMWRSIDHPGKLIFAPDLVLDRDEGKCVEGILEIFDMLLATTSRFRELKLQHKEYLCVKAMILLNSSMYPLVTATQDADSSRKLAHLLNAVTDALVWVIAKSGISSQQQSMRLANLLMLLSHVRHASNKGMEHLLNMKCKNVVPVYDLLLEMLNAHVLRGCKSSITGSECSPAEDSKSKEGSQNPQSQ
Chain of Thyrotropin receptor (Homo sapiens) (P16473 whole entry, looked up): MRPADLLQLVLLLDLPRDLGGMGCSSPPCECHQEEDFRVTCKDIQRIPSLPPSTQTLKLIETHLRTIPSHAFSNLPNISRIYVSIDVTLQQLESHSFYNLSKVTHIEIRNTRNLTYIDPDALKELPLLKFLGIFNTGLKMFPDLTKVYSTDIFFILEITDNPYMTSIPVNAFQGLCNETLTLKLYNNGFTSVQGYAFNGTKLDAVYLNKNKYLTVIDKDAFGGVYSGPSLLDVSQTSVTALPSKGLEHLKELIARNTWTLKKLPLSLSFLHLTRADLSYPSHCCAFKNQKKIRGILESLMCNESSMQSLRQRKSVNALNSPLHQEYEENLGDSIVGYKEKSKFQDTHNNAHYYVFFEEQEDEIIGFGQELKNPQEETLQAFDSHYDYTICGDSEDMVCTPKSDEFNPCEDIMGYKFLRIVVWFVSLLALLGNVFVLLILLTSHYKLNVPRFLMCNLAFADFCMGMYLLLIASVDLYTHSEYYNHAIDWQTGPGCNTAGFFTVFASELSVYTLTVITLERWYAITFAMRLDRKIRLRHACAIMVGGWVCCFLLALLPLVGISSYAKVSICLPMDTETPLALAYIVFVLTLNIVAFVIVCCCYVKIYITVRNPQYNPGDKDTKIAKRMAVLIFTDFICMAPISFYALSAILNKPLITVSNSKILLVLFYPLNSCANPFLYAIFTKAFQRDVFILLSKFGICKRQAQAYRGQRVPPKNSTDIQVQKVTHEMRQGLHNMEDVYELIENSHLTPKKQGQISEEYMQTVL
Chain of Progesterone receptor (Homo sapiens) (P06401 whole entry, looked up): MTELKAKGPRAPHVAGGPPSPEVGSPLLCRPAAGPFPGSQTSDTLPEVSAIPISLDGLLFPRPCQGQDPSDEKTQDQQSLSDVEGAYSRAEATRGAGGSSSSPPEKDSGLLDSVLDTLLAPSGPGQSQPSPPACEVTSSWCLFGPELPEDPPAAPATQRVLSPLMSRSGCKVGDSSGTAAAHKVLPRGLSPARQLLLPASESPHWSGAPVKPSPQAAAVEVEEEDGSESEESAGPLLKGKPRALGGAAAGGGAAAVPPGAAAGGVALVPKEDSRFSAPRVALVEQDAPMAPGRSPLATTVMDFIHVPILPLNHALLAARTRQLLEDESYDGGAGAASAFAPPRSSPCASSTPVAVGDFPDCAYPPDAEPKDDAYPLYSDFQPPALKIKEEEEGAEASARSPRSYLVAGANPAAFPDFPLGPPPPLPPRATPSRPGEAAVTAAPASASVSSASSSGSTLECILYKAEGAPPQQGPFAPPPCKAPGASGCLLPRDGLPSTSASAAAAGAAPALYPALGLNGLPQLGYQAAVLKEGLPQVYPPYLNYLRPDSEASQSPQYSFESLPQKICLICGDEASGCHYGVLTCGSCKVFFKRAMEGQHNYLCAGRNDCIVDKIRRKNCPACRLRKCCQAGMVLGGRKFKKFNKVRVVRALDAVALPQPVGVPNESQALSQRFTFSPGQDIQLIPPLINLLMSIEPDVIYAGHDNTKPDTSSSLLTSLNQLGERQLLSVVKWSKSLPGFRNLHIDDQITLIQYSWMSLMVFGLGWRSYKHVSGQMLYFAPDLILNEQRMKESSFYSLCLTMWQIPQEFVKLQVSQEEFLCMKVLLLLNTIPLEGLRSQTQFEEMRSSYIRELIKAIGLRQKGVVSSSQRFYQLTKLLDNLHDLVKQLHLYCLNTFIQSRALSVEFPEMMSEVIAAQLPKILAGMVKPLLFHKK

COC(=O)CSc1cc(N=c2sc(=O)n3n2CCCC3)c(F)cc1Cl
not listed: [13] | [14] | [15] | [16] | [17] | [18] | [19] | [20]
inactive: all other assays above

O=C(O)COC(=O)Cc1ccccc1Nc1c(Cl)cccc1Cl
not listed: [4] | [6] | [11] | [17] | [18] | [19] | [20]
inactive: all other assays above

CCCCOC(=O)/C=C\C(=O)OCCCC
not listed: [4] | [5] | [6] | [14] | [19] | [20]
inactive: all other assays above

Cc1ccc2c(ccc3ccccc32)c1
not listed: [4] | [5] | [8] | [15] | [17] | [20]
inactive: all other assays above

CCCCCCc1ccc(N)cc1
not listed: [4] | [15] | [19] | [20]
inactive: all other assays above

CCCCCC(CO)CCC (stereo not given)
not listed: [3] | [4] | [5] | [12] | [13]
inactive: all other assays above

Cn1c(=O)c2c(ncn2CC(O)CO)n(C)c1=O (stereo not given)
not listed: [4] | [5] | [14] | [20]
inactive: all other assays above
